Laboratory results reported in PubChem BioAssay.
Peptide text beside a SMILES is read from it.

Each compound was assayed against NAD(+) hydrolase SARM1 (Homo sapiens) (UniProt Q6SZW1) (assay: blocking NAD cleavage by SARM1 SAM-TIR – cell lysate, NAD-Glo luminescence (AID 1508614;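 also: higher remaining NAD means stronger inhibition of SARM1 NADase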)). Conditions: SAM-TIR HEK293T lysate NADase, at 1 µM, hits give high values.
Sequence of NAD(+) hydrolase SARM1 (Homo sapiens) (Q6SZW1 whole entry, looked up): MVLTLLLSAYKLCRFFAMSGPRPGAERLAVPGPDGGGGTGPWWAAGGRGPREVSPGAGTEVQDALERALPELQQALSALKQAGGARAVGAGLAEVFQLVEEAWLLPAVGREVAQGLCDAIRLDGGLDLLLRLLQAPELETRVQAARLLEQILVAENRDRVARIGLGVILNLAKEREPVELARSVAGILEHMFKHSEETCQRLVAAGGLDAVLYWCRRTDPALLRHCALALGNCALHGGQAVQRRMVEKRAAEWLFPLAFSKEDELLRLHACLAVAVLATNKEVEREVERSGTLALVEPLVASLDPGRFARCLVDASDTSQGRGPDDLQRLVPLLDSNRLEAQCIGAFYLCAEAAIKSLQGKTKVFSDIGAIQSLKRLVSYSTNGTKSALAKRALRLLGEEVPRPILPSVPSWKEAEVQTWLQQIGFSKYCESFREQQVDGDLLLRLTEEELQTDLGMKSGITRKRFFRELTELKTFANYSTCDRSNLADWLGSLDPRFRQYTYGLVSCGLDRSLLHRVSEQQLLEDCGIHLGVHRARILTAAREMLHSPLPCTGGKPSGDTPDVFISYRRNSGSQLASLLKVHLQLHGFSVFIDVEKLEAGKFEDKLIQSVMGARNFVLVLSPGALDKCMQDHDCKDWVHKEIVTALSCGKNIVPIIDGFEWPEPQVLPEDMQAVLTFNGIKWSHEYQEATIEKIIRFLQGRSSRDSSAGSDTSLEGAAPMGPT

Remaining NAD, inactive:
Cc1cc2cc3c(C)cc(=O)oc3c(C)c2o1 10 nM, CC(=O)Nc1c(I)cc(I)c(C(=O)O)c1I 10 nM, NC(=O)c1ccccc1O 10 nM, Cc1cc2nc3c(=O)[nH]c(=O)nc-3n(C[C@H](O)[C@H](O)[C@H](O)CO)c2cc1C 10 nM, CN(C)c1ccc2nc3ccc(=[N+](C)C)cc-3sc2c1 10 nM, Cc1c(N(C)CS(=O)(=O)O)c(=O)n(-c2ccccc2)n1C 10 nM, Oc1c(Br)cc(Br)c2cccnc12 10 nM, C=CCSCC1Nc2cc(Cl)c(S(N)(=O)=O)cc2S(=O)(=O)N1 (stereo not given) 10 nM, C/C=C(/C(=C/C)c1ccc(O)cc1)c1ccc(O)cc1 10 nM, O=C(O)c1ccccc1C(=O)Nc1ccc(S(=O)(=O)Nc2nccs2)cc1 10 nM, CC(=O)NCCCCCC(=O)O 10 nM, Nc1ncnc2nc[nH]c12 10 nM, CC(=O)O[C@]1(C(C)=O)CC[C@H]2[C@@H]3C=C(Cl)C4=CC(=O)CC[C@]4(C)[C@H]3CC[C@@]21C 10 nM, CN1[C@@H]2CC[C@H]1CC(OC(=O)C(O)c1ccccc1)C2 (stereo not given in full) 10 nM, Nc1ccc(S(N)(=O)=O)cc1 10 nM, Nc1ccc(C(=O)Oc2ccccc2)c(O)c1 10 nM, CCCCOc1ccc(CC(=O)NO)cc1 10 nM, Nc1ncnc2c1ncn2[C@@H]1O[C@H](CO)[C@@H](O)[C@H]1O 10 nM, CC1=C(C(=O)O)N2C(=O)[C@@H](NC(=O)[C@H](N)c3ccc(O)cc3)[C@H]2SC1 10 nM, O=C(O)c1cc(O)c(O)c(O)c1 10 nM, CC1(C)O[C@@H]2C[C@H]3[C@@H]4C[C@H](F)C5=CC(=O)CC[C@]5(C)[C@H]4[C@@H](O)C[C@]3(C)[C@]2(C(=O)CO)O1 10 nM, CCCCC(CC)CN1CN(CC(CC)CCCC)CC(C)(N)C1 (stereo not given) 10 nM, O=C(COc1ccc(Cl)cc1)N1CCN(Cc2ccc3c(c2)OCO3)CC1 10 nM, CCN(CC)CCOC(=O)C(c1ccccc1)c1ccccc1 10 nM, COC(=O)[C@H](Cc1ccccc1)NC(=O)[C@@H](N)CC(=O)O (H-Asp-Phe-OMe) 10 nM, Cc1cc(=O)[nH]c(=S)[nH]1 10 nM, CCCCN(CCCC)CCCOC(=O)c1ccc(N)cc1 10 nM, CCN1CCCC(OC(=O)C(c2ccccc2)c2ccccc2)C1 (stereo not given) 10 nM, COC(=O)[C@@H](N)CS 10 nM, Oc1cccc(O)c1 10 nM, Cc1c(C(N)=O)cc([N+](=O)[O-])cc1[N+](=O)[O-] 10 nM, OCC(O)CN1CCN(c2ccccc2)CC1 (stereo not given) 10 nM, COc1cccc(OC)c1C(=O)N[C@@H]1C(=O)N2[C@@H]1SC(C)(C)[C@@H]2C(=O)O 10 nM, OC(CCN1CCCCC1)(c1ccccc1)c1ccccc1 10 nM, CCOc1ccc(Cc2nccc3cc(OCC)c(OCC)cc23)cc1OCC 10 nM, CC(=O)[C@@]1(O)CC[C@H]2[C@@H]3C[C@H](C)C4=CC(=O)C=C[C@]4(C)[C@@]3(F)[C@@H](O)C[C@@]21C 10 nM, CN1CCC(OC(c2ccccc2)c2ccccc2)CC1 10 nM, Nc1ccc(C(=O)O)cc1 10 nM, CC(=O)NO 10 nM, C=CCc1ccc(O)c(OC)c1 10 nM

Each compound was assayed against Mitogen-activated protein kinase 7 (Homo sapiens) (UniProt Q13164) (assay: Gal4-ERK5 driven luciferase induction – cell-based, HTS, primary screen (AID 1508626;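 active = luciferase signal above three times the same-plate solvent-only control wells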;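 also: luciferase driven by Gal4-ERK5 fusion binding five Gal4 sites before minimal TATA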)). Conditions: HeLa Gal4-ERK5 transactivation, 18 h, at 5 µM, hits give high values.
Sequence of Mitogen-activated protein kinase 7 (Homo sapiens) (Q13164 whole entry, looked up, the tested form may be a part): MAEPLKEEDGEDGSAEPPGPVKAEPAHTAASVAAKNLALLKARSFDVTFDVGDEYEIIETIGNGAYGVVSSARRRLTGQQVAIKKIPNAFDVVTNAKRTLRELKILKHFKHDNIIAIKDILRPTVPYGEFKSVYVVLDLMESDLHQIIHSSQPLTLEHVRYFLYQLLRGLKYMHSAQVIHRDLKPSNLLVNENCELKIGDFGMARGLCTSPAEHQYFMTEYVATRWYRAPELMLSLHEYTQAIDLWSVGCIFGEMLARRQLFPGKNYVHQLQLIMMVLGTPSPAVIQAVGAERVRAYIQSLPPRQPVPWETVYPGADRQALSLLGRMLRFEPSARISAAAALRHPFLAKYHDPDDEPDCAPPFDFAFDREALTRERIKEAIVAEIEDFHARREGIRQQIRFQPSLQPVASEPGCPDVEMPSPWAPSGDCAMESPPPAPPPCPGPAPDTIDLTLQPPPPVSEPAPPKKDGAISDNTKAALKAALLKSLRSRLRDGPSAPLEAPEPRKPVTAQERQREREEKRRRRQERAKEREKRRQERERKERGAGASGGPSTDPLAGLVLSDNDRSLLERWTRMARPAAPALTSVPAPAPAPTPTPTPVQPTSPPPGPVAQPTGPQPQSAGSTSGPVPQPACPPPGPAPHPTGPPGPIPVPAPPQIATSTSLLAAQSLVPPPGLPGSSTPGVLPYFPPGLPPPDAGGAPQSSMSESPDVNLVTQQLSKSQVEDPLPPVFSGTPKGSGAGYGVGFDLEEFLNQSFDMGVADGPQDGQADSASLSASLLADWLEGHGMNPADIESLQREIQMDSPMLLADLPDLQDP

Luciferase signal, inactive:
Cc1cc2cc3c(C)cc(=O)oc3c(C)c2o1 104 AU, CC(=O)Nc1c(I)cc(I)c(C(=O)O)c1I 40 AU, NC(=O)c1ccccc1O 56 AU, Cc1cc2nc3c(=O)[nH]c(=O)nc-3n(C[C@H](O)[C@H](O)[C@H](O)CO)c2cc1C 80 AU, CN(C)c1ccc2nc3ccc(=[N+](C)C)cc-3sc2c1 80 AU, Cc1c(N(C)CS(=O)(=O)O)c(=O)n(-c2ccccc2)n1C 40 AU, Oc1c(Br)cc(Br)c2cccnc12 88 AU, C=CCSCC1Nc2cc(Cl)c(S(N)(=O)=O)cc2S(=O)(=O)N1 (stereo not given) 40 AU, C/C=C(/C(=C/C)c1ccc(O)cc1)c1ccc(O)cc1 72 AU, O=C(O)c1ccccc1C(=O)Nc1ccc(S(=O)(=O)Nc2nccs2)cc1 92 AU, CC(=O)NCCCCCC(=O)O 76 AU, Nc1ncnc2nc[nH]c12 72 AU, CC(=O)O[C@]1(C(C)=O)CC[C@H]2[C@@H]3C=C(Cl)C4=CC(=O)CC[C@]4(C)[C@H]3CC[C@@]21C 76 AU, CN1[C@@H]2CC[C@H]1CC(OC(=O)C(O)c1ccccc1)C2 (stereo not given in full) 40 AU, Nc1ccc(S(N)(=O)=O)cc1 164 AU, Nc1ccc(C(=O)Oc2ccccc2)c(O)c1 84 AU, CCCCOc1ccc(CC(=O)NO)cc1 44 AU, Nc1ncnc2c1ncn2[C@@H]1O[C@H](CO)[C@@H](O)[C@H]1O 112 AU, CC1=C(C(=O)O)N2C(=O)[C@@H](NC(=O)[C@H](N)c3ccc(O)cc3)[C@H]2SC1 108 AU, O=C(O)c1cc(O)c(O)c(O)c1 100 AU, CC1(C)O[C@@H]2C[C@H]3[C@@H]4C[C@H](F)C5=CC(=O)CC[C@]5(C)[C@H]4[C@@H](O)C[C@]3(C)[C@]2(C(=O)CO)O1 228 AU, CCCCC(CC)CN1CN(CC(CC)CCCC)CC(C)(N)C1 (stereo not given) 88 AU, O=C(COc1ccc(Cl)cc1)N1CCN(Cc2ccc3c(c2)OCO3)CC1 84 AU, CCN(CC)CCOC(=O)C(c1ccccc1)c1ccccc1 84 AU, COC(=O)[C@H](Cc1ccccc1)NC(=O)[C@@H](N)CC(=O)O (H-Asp-Phe-OMe) 36 AU, Cc1cc(=O)[nH]c(=S)[nH]1 100 AU, CCCCN(CCCC)CCCOC(=O)c1ccc(N)cc1 120 AU, CCN1CCCC(OC(=O)C(c2ccccc2)c2ccccc2)C1 (stereo not given) 64 AU, COC(=O)[C@@H](N)CS 52 AU, Oc1cccc(O)c1 20 AU, Cc1c(C(N)=O)cc([N+](=O)[O-])cc1[N+](=O)[O-] 68 AU, OCC(O)CN1CCN(c2ccccc2)CC1 (stereo not given) 48 AU, COc1cccc(OC)c1C(=O)N[C@@H]1C(=O)N2[C@@H]1SC(C)(C)[C@@H]2C(=O)O 32 AU, OC(CCN1CCCCC1)(c1ccccc1)c1ccccc1 36 AU, CCOc1ccc(Cc2nccc3cc(OCC)c(OCC)cc23)cc1OCC 68 AU, CC(=O)[C@@]1(O)CC[C@H]2[C@@H]3C[C@H](C)C4=CC(=O)C=C[C@]4(C)[C@@]3(F)[C@@H](O)C[C@@]21C 76 AU, CN1CCC(OC(c2ccccc2)c2ccccc2)CC1 32 AU, Nc1ccc(C(=O)O)cc1 40 AU, CC(=O)NO 52 AU, C=CCc1ccc(O)c(OC)c1 12 AU
